# Assay outcomes as filed in PubChem.
# Only some compounds are listed: those with a hit (about 0.97% of all), similar ones and a draw of the others.
# AI-2 QS modul = modulators of Vibrio harveyi AI-2 quorum sensing system | Vibrio harveyi JMH597 AI-2 luminescence/OD600 ratio, 9 h; stronger effect = lower value; strain lacks LuxN and CqsS sensors; 0 = neutral-control median | 300,000 compounds, 0.4% hits | AID 2094 | activity change, % at 7.5 µM; in the data active = activity change below about -75%, passing the limit was not always enough;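 also: luminescence divided by OD600 gain over 9 h not by final OD600 alone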
# Hsp70 act = Hsp70 transcriptional activation, primary screen. activation, % at 10 µM. HeLa Hsp70 promoter luciferase reporter, luminescence; scaled: vehicle 0, proteasome-inhibitor control 100%. AID 1203. 200,000 compounds, 0.04% hits;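 active = activation above the mean across all tested compounds plus 3 SD, cutoff set per campaign, cut at about 5.5% in these data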;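 also: 100% = MG132 at 30 µM as the positive control and 0% = DMSO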
# S1P3 antag = antagonists of human S1P3 receptor; Q99500; CHO S1P3 NFAT-BLA reporter, FRET fluorescence, antagonist mode; inhibition, % at 4.98 µM; 170,000 compounds, 0.27% hits; AID 485;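 active = inhibition above the plate cutoff, the mean inhibition of test wells on that plate plus 3 SD, cut at about 28% in these data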;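 also: cells challenged with S1P at its EC80 of 0.8 µM; blue over green emission ratio from cleaved BLA substrate after 4 h stimulation; 0% = S1P-stimulated wells and 100% = unstimulated DMSO-only wells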
# S1P4 agonist = agonists of human S1P4 receptor | 220,000 compounds, 0.35% hits | S1P4-expressing cell line, agonist reporter assay | O95977 | activation, % at 4.98 µM; in the data active = activation above about 11%;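 also: 0% = DMSO vehicle and 100% = reference agonist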
# Target sequence (O95977 whole entry, looked up): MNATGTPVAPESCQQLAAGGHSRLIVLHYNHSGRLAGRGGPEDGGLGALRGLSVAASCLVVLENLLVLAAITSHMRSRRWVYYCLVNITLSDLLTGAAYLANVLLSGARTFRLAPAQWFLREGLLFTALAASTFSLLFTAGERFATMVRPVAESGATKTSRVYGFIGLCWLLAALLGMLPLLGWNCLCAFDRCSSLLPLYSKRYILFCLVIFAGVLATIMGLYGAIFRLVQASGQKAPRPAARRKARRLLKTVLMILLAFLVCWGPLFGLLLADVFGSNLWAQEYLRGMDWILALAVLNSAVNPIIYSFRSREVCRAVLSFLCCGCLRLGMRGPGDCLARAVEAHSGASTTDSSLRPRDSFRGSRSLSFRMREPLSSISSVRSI
# S1P4 antag = human S1P4 receptor antagonism | S1P4-expressing cells, antagonist mode, reporter read-out | O95977 | inhibition, % at 4.98 µM | 220,000 compounds, 0.26% hits; in the data active = inhibition above about 29%;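 also: 0% = wells stimulated with agonist and 100% = vehicle wells without agonist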
# S1P4 ag conf = confirmation of human S1P4 receptor agonists; 740 compounds, 7% hits; shares compounds with S1P4 agonist; S1P4 agonist cell-based reporter assay; activation, % at 4.98 µM; in the data active = activation above about 12%;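 also: 0% = vehicle and 100% = full reference agonist response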
# S1P1 agonist = counter-screen for S1P4 agonists: agonists of human S1P1 | shares compounds with S1P4 agonist | S1P1 agonist cell-based assay, activation | activation, % at 4.98 µM | 740 compounds, 4% hits | AID 1563; in the data active = activation above about 21%;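 also: 0% = vehicle wells and 100% = reference agonist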
# Numbers without * were called inactive; · = no result shown.
SMILES,AI-2 QS modul,Hsp70 act,S1P3 antag,S1P4 agonist,S1P4 antag,S1P4 ag conf,S1P1 agonist
CCn1c(C)c(C(C)=O)c(N2CCCC2)nc1=S,20,0,9,17*,-4,-2,-2
CC(=O)c1cc(Cl)ccc1OC(=O)c1ccco1,10,0,0,1,-4,·,·
CC(C)(C)C(=O)NNC(=O)C1CC1(c1ccccc1)c1ccccc1 (stereo not drawn),21,·,·,·,·,·,·
Cc1[nH]c2ccccc2c1C(=O)C(C)OC(=O)C1CCC1 (stereo not drawn),5,·,·,·,·,·,·
CSc1cccc(CN2CCC(CO)(Cc3ccccc3)CC2)c1,-9,0,4,16*,11,-2,-6
COC(=O)c1sccc1NC(=S)N1CCN(c2cccc(C)c2C)CC1,-1,0,1,23*,-11,-2,4
COc1cccc(NC(=O)CSC2=NN3CCCC(=O)N=C3S2)c1,-57,·,·,·,·,·,·
CC(=O)Nc1ccc(S(=O)(=O)N2CCC(=O)Nc3ccccc32)cc1,27,0,3,16*,-67,-3,-4
COc1ccccc1-c1noc(-c2ccccc2)n1,5,0,5,0,9,·,·
Cc1ccc(-n2ncc3c(=O)n(CC(=O)OCc4ccccc4)cnc32)cc1,1,0,-28,17*,-28,-2,-2
O=C(OCC(=O)N1CCN(c2ccccc2)CC1)c1ccc(Cl)cc1[N+](=O)[O-],-67,·,·,·,·,·,·
CS(=O)(=O)N1N=C(c2cccs2)CC1c1ccccc1O (stereo not drawn),24,0,6,-1,1,·,·
NC(=S)NNC(=O)c1cc(C(F)(F)F)cc(C(F)(F)F)c1,20,·,-4,77*,-16,-1,1
Cn1cccc1/C=C1\CCc2ccccc2C1=O,16,0,-1,39*,-12,-2,-7
CC(=O)c1cccc(NC(=S)NC(=O)Cc2ccccc2)c1,-37,0,-10,1,-2,·,·
COCCCn1c(=N)c(C(=O)NC2CCCCC2)cc2c(=O)n3ccccc3nc21,14,0,·,13*,-25,3,2
Cc1ccc(Oc2nc3c(C)cccn3c(=O)c2/C=C(\C#N)C(N)=O)cc1,11,·,2,20*,-6,-1,-8
O=c1c2ccccc2nc(SCc2nc3ccccc3s2)n1CCCO,19,0,-9,21*,-7,-1,-7
O=C(CSc1cccc2cccc(Cl)c12)NCc1cccs1,14,0,2,2,-16,·,·
COC(CNC(=O)c1cccnc1)OC,8,0,-13,2,-9,·,·
COc1cc(C=C(c2nc3ccccc3s2)c2nc3ccccc3s2)ccc1O,34,0,19,1,-14,·,·
O=C(O)C1CC=CCC1C(=O)Nc1ccccc1C(=O)N1CCN(c2ccc(Cl)cc2)CC1 (stereo not drawn),-2,0,-6,1,-8,·,·
CCNS(=O)(=O)c1ccc(CCC(=O)NCc2ccncc2)cc1,-1,·,·,·,·,·,·
CNS(=O)(=O)c1ccc(NC(=O)c2ccccn2)cc1,12,0,-7,70*,9,-1,-3
O=C(O)CCC(=O)Nc1ccccc1C(=O)N1CCN(c2ccc(Cl)cc2)CC1,5,0,2,122*,6,-2,0
SMILES,AI-2 QS modul,Hsp70 act,S1P3 antag,S1P4 agonist,S1P4 antag,S1P4 ag conf,S1P1 agonist
CC(C)n1c(=N)c(C(=O)NCCc2ccccc2)cc2c(=O)n3ccccc3nc21,16,0,-18,18*,-14,14*,36*
Cc1ccc(NC(=O)CS(=O)CC(=O)NCCCN(C)c2ccccc2)cc1 (stereo not drawn),35,0,-29,25*,-7,-2,-4
O=C(CSCCN1C(=O)c2ccccc2C1=O)Nc1ccc2ccccc2c1,0,0,-12,2,-8,·,·
CC12c3ccccc3C(c3ccccc31)C1C(=O)N(c3cccnc3)C(=O)C12 (stereo not drawn),-4,0,3,-1,-9,·,·
O=c1cc(N2CCCCC2)nc2n1CCCS2,1,0,·,25*,-8,-3,-2
CC(C)/C=N/Nc1nc(-c2ccc(Br)cc2)cs1,6,0,-33,34*,8,-2,12
O=C(CSc1nnc(-c2cccnc2)s1)Nc1ccc(C(=O)O)cc1,17,0,-59,1,-17,·,·
CCOC(=O)c1cc2c(=O)n3ccccc3nc2n(CC2CCCO2)c1=NC(=O)/C=C/c1ccccc1 (stereo not drawn),·,0,-15,6,-5,·,·
c1ccc(-c2nccc(-c3ccc(-n4cnc5ccccc54)cc3)n2)cc1,23,0,·,83*,-11,-1,5
COCCNC(=S)Nc1ccc2nsnc2c1,-3,0,-21,12*,-9,-2,-6
Cc1ccccc1-n1c(=O)[nH]c(=O)c2c(N)c(C(=O)c3ccc(Cl)cc3)sc21,11,0,-4,83*,-2,-2,-7
NS(=O)(=O)c1cccc(NC(=O)COC(=O)CN2C(=O)C3CC=CCC3C2=O)c1 (stereo not drawn),18,0,1,1,-4,·,·
COc1ccc(N2CC(C(=O)NCc3ccccc3)CC2=O)cc1 (stereo not drawn),4,0,-1,32*,-12,0,0
O=C(NCc1ccccn1)c1ccc(Cl)c(S(=O)(=O)N2CCOCC2)c1,23,·,·,·,·,·,·
O=C(/C=C/c1ccccc1Cl)NCCc1ccccc1,-34,0,·,2,-18,·,·
CC(C)Cc1cc(C(=O)N(C)C2CCCN(Cc3ccccc3F)C2)n(C)n1 (stereo not drawn),10,·,·,·,·,·,·
O=[N+]([O-])c1ccccc1N/N=C/c1cccc(O)c1O,6,·,-4,13*,-10,-3,2
O=C(Nc1ccc2c(c1)OCO2)N1CCCC1,10,0,3,46*,-2,-2,3
CN1Cc2c(N3CCOCC3)nc3sc(C#N)c(N)c3c2CC1(C)C,15,·,1,-1,4,·,·
Cc1ncc([N+](=O)[O-])n1CC(=O)NCCc1ccccc1,-2,0,-15,16*,3,-1,-1
CC1CCCN(CCCNC(=O)C2CCN(S(=O)(=O)N3CCC4(CC3)OCCO4)CC2)C1 (stereo not drawn),3,·,·,·,·,·,·
COc1cc(-n2c(=O)c3ccccc3n(Cc3cccc(C)c3)c2=O)cc(OC)c1OC,31,0,-27,31*,0,2,-3
CCOC(=O)CN1C(=O)N[C@@H](CCc2ccccc2)[C@@H](C(=O)OC)[C@H]1C,18,·,·,·,·,·,·
NC(=S)Nc1cccc(Cl)c1,2,·,3,0,3,·,·
O=c1cc(CSc2nnc(Nc3ccccc3F)s2)nc2sccn12,13,0,3,55*,0,-2,-1
COc1cccc(C(=O)O/N=C(\N)c2ccc(C)cc2)c1,16,·,·,·,·,·,·
